The results in this text go back to PubChem BioAssay (NCI).

Test systems include SK-MEL-2 melanoma; EKVX NSCLC; SN12C renal; UO-31 renal; ACHN renal; CAKI-1 renal; A498 renal; CCRF-CEM leukemia; MOLT-4 leukemia; SR leukemia; RPMI-8226 leukemia; OVCAR-8 ovarian; OVCAR-5 ovarian; OVCAR-4 ovarian; SK-OV-3 ovarian; IGROV1 ovarian; OVCAR-3 ovarian; HS 578T breast; NCI/ADR-RES ovarian.
Common to all, as to assay: NCI-60 one-dose screen, 48 h (100 = growth as untreated, 0 = no growth, -100 = all killed)
Common to all, as to settings: 10 µM unless noted

The panel holds about 83,000 compounds, 20% with a hit somewhere; the sample as a whole holds those more often.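 Cells were grown in 96-well plates and exposed to the test compound at a single concentration for 48 hours; results are reported as percent growth, with values below 10 considered active.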 Values without a mark were called inactive. Activity calls are given as the source filed them.

Turning to `NC(=O)c1cc(I)ccc1NC(=O)/C=C/c1ccccc1`, the growth is -31.7% (active) in the assay on SK-MEL-2 melanoma; 36.1% in the assay with EKVX NSCLC; 31.5% in the assay on SN12C renal; 28.1% with UO-31 renal; 38.2% with ACHN renal; 25.6% in the assay with CAKI-1 renal. Moreover, the growth in the assay on A498 renal was -14.9% (active); in the assay with CCRF-CEM leukemia, 11.9%; with MOLT-4 leukemia it was 4.56% (active); with SR leukemia, 1.87% (active); in the assay on RPMI-8226 leukemia, -5.89% (active); in the assay on OVCAR-8 ovarian it was 31%. In addition, the growth in the assay with OVCAR-5 ovarian is 42.4%; with OVCAR-4 ovarian, 44.6%; with SK-OV-3 ovarian it was 69.8%; with IGROV1 ovarian, -52.7% (active); in the assay with OVCAR-3 ovarian, -63.3% (active); in the assay on HS 578T breast, -12.8% (active). For the same molecule, in the assay on NCI/ADR-RES ovarian, the growth was -37.1% (active).

`CSc1nc2ccccc2cc1/C=[N+](\[O-])c1ccccc1`: the growth with SK-MEL-2 melanoma is 95.5%; in the assay with EKVX NSCLC it was 79.5%; with SN12C renal, 45.2%; in the assay on UO-31 renal, 42.8%; with ACHN renal it was 80%; with CAKI-1 renal, 80.8%. Also, the growth with A498 renal is 102%; with CCRF-CEM leukemia, 10.5%; in the assay with MOLT-4 leukemia it was 22%; in the assay with SR leukemia, 22.1%; with RPMI-8226 leukemia it was 14.5%; with OVCAR-8 ovarian it was 39.5%. Besides, the growth in the assay with OVCAR-5 ovarian was 91.1%; in the assay with OVCAR-4 ovarian it was 70.8%; in the assay on SK-OV-3 ovarian it was 87.3%; with IGROV1 ovarian, 77.3%; in the assay with OVCAR-3 ovarian, 66.9%; in the assay with HS 578T breast, 74.1%. The growth in the assay with NCI/ADR-RES ovarian was 28.5%.

With `O=C(NCCCl)Nc1ncccc1OCc1ccccc1`, the growth in the assay on SK-MEL-2 melanoma was 101%; in the assay on EKVX NSCLC, 98.9%; with SN12C renal it was 97%; in the assay with UO-31 renal, 94.9%; in the assay on ACHN renal, 110%; in the assay on CAKI-1 renal, 97.9%. In addition, the growth in the assay with A498 renal was 90%; in the assay on CCRF-CEM leukemia, 106%; in the assay on MOLT-4 leukemia, 95.3%; in the assay on SR leukemia, 78%; in the assay with RPMI-8226 leukemia, 99.4%; with OVCAR-8 ovarian it was 104%. The growth with OVCAR-5 ovarian was 90.9%; in the assay on OVCAR-4 ovarian it was 96.8%; with SK-OV-3 ovarian, 114%; in the assay on IGROV1 ovarian, 95.8%; in the assay on OVCAR-3 ovarian, 107%; with HS 578T breast, 110%. Besides, in the assay with NCI/ADR-RES ovarian, the growth was 106%.

Turning to `N#C/C(=C\c1c(-c2ccccc2)[nH]c2ccccc12)C(N)=O`, the growth was 111% with SK-MEL-2 melanoma; 83.7% with EKVX NSCLC; 94.2% with SN12C renal; 93.4% with UO-31 renal; 88.8% in the assay on ACHN renal; 63.2% with CAKI-1 renal. Moreover, the growth in the assay with A498 renal was 73.7%; with CCRF-CEM leukemia, 66.1%; with MOLT-4 leukemia it was 61.6%; with SR leukemia, 9.47% (active); in the assay with RPMI-8226 leukemia, 46.2%; with OVCAR-8 ovarian, 102%. The growth with OVCAR-5 ovarian was 107%; in the assay with OVCAR-4 ovarian, 62.5%; with SK-OV-3 ovarian it was 93%; with IGROV1 ovarian, 77.1%; in the assay with OVCAR-3 ovarian, 81.2%; in the assay with HS 578T breast, 76.5%. Further, the growth in the assay on NCI/ADR-RES ovarian was 77.6%.

Regarding `COc1cc2c(c(OC)c1OC)CCC(c1cccc(C(=O)Nc3ccc(C#N)cc3)c1)O2` (stereo not given), the growth is 50.7% in the assay with SK-MEL-2 melanoma; 60.1% in the assay on EKVX NSCLC; 46.6% with SN12C renal; 25% in the assay with UO-31 renal; 39.8% with ACHN renal; 43.4% with CAKI-1 renal. Also, the growth in the assay on A498 renal is 50.8%; with CCRF-CEM leukemia it was 10.5%; in the assay on MOLT-4 leukemia, -14.4% (active); in the assay with SR leukemia it was 16.9%; in the assay with RPMI-8226 leukemia it was 14.4%; in the assay on OVCAR-8 ovarian it was 28.5%. Besides, the growth in the assay with OVCAR-5 ovarian is 79.3%; in the assay on OVCAR-4 ovarian it was 35.3%; with SK-OV-3 ovarian it was 73.2%; in the assay on IGROV1 ovarian it was 68.9%; in the assay with OVCAR-3 ovarian, 65.6%; in the assay with NCI/ADR-RES ovarian, 19%.

For `COc1ccc(/C=C/C(=O)c2cc3c(N)c(C(=O)Nc4cccc5ccccc45)sc3nc2C)cc1`, the growth was 70.9% in the assay with SK-MEL-2 melanoma; 92.4% with EKVX NSCLC; 87.5% with SN12C renal; 62.7% with UO-31 renal; 71.8% in the assay on ACHN renal; 48.6% in the assay on CAKI-1 renal. In addition, the growth in the assay with A498 renal was 44.2%; in the assay on CCRF-CEM leukemia, 33.6%; in the assay with SR leukemia, 44.1%; in the assay with RPMI-8226 leukemia, 33.4%; in the assay on OVCAR-8 ovarian, 81%; in the assay on OVCAR-5 ovarian, 103%. For the same molecule, the growth in the assay on OVCAR-4 ovarian is 88.7%; with SK-OV-3 ovarian, 87.7%; in the assay on IGROV1 ovarian, 70.4%; in the assay with OVCAR-3 ovarian, 22%; in the assay on HS 578T breast, 47.6%; in the assay with NCI/ADR-RES ovarian, 58.8%.

In the case of `CCCc1c(OC(=O)c2ccccc2)nc2[nH]c(=O)sc2c1C`, the growth in the assay with SK-MEL-2 melanoma was 107%; in the assay with EKVX NSCLC, 97.9%; with SN12C renal, 92%; with UO-31 renal, 82.3%; in the assay with ACHN renal, 107%; in the assay with CAKI-1 renal, 95.6%. For the same molecule, the growth with A498 renal was 108%; with CCRF-CEM leukemia, 103%; with MOLT-4 leukemia, 104%; in the assay with SR leukemia it was 115%; with RPMI-8226 leukemia it was 103%; with OVCAR-8 ovarian it was 102%. Besides, the growth in the assay with OVCAR-5 ovarian is 98.8%; in the assay with OVCAR-4 ovarian, 114%; in the assay on SK-OV-3 ovarian, 95.8%; in the assay with IGROV1 ovarian, 101%; in the assay with OVCAR-3 ovarian, 103%; in the assay on HS 578T breast, 99.9%. Besides, the growth with NCI/ADR-RES ovarian was 97.9%.

With `COc1cc2ncnc(Nc3ccc(F)c(Cl)c3)c2cc1OCC(=O)N1CCN(c2ccccc2)CC1`, the growth in the assay with SK-MEL-2 melanoma is 102%; with EKVX NSCLC, 77.6%; in the assay with SN12C renal it was 80.4%; with UO-31 renal, 46.5%; with ACHN renal it was 50.6%; with CAKI-1 renal, 50.6%. In addition, the growth is 61.2% in the assay with A498 renal; 103% with CCRF-CEM leukemia; 90.3% with MOLT-4 leukemia; 84.4% with SR leukemia; 83.6% in the assay with RPMI-8226 leukemia; 93.5% with OVCAR-8 ovarian. Also, the growth is 75% in the assay on OVCAR-5 ovarian; 85.7% in the assay with OVCAR-4 ovarian; 96% with SK-OV-3 ovarian; 48.9% with IGROV1 ovarian; 87.8% in the assay on OVCAR-3 ovarian; 93.9% with HS 578T breast. For the same molecule, the growth with NCI/ADR-RES ovarian was 80.5%.
